# Screening results: PubChem, National Center for Advancing Translational Sciences (NCATS)
# Sampled rows, rich in hits. Any-hit rate of the full collection: about 18%.
# IL1B secr inh = blocks inflammasome-driven IL-1 beta release; THP-1 LPS/ATP IL-1B secretion, AlphaLISA, 16 h; active compounds read low; activity change, % at 57.5 µM; 4.7% of 360,000 active; in the data active = activity change below about -50%; inconclusive = mostly about -30% to -49%
#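 Secreted IL-1B measured by AlphaLISA bead assay after 16 h compound exposure of THP-1 cells; compounds (final up to 57.5 uM) added 1 h before LPS (250 ng/mL) and ATP (1.25 mM) stimulation; lower signal means less secretion.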
# CtBP-E1A inh = CtBP/E1A binding inhibition; AlphaScreen GST-E1A/His-CtBP binding, 1536-well; active compounds read low; activity change, % (test concentration not listed); 0.49% of 340,000 active; AID 651724; in the data active = activity change below about -65%; inconclusive = mostly about -30% to -63%
#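 AlphaScreen with 125 nM GST-E1A and 125 nM His-CtBP (5X stocks) in Tris pH 8.0, 300 mM NaCl, BSA, Tween 20, TCEP. Compounds preincubated 2 h at 37 deg C, then glutathione donor/nickel acceptor beads added for 1 h at 37 deg C in dark.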
# DT40 TDP1 no CPT = qHTS for Inhibitors of human tyrosyl-DNA phosphodiesterase 1 (TDP1): qHTS in cells in absence of CPT; DT40 Tdp1-/- hTDP1 cells, no CPT, ATP luminescence, 48 h; Potency, µM (highest dose often 46.2 µM), inactives show at the top dose activity change, negative = growth inhibition, actives largely listed as inhibitors; 15% of 420,000 active; AID 686978, 2013; note: potency is the fitted concentration of half-maximal effect; nearly all actives have a fitted effect of over 55% in size
#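 Seeded 400 DT40-hTDP1 cells/well (vehicle DMSO, no 20 nM CPT); pinned compounds; ≥48 hr at 37 °C; CellTiter-Glo luminescence as viability measure.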
# TDP1 cell CPT = growth inhibition of DT40 Tdp1-/-;hTDP1 cells with camptothecin (screen for TDP1 inhibitors). chicken DT40 Tdp1-/-;hTDP1 cells + 20 nM CPT, ATP luminescence, 48 h. 12% of 420,000 active. Potency, µM (titrated, usually from 46.2 µM), for the others: at the top dose activity change, negative = growth inhibition, most hits filed as inhibitors; note: potency is the fitted concentration of half-maximal effect; nearly all actives have a fitted effect of over 55% in size
#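 Cell growth measured by CellTiter-Glo luminescence after a minimum 48 h, 37 C compound exposure with 20 nM CPT in Tdp1-knockout DT40 cells stably expressing hTDP1, seeded 400/well; qHTS titration format.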
# TDP1 block = blocks human tyrosyl-DNA phosphodiesterase 1; Q9NUW8; recombinant TDP1, AlphaScreen DNA substrate cleavage; Potency, µM (series often up to 130 µM), for inactives: at the top dose activity change, negative = inhibition, actives largely listed as inhibitors; 0.28% of 350,000 active; AID 485290; note: potency is the fitted concentration of half-maximal effect; nearly all actives have a fitted effect of over 40% in size
# Target sequence (Q9NUW8 whole entry, looked up): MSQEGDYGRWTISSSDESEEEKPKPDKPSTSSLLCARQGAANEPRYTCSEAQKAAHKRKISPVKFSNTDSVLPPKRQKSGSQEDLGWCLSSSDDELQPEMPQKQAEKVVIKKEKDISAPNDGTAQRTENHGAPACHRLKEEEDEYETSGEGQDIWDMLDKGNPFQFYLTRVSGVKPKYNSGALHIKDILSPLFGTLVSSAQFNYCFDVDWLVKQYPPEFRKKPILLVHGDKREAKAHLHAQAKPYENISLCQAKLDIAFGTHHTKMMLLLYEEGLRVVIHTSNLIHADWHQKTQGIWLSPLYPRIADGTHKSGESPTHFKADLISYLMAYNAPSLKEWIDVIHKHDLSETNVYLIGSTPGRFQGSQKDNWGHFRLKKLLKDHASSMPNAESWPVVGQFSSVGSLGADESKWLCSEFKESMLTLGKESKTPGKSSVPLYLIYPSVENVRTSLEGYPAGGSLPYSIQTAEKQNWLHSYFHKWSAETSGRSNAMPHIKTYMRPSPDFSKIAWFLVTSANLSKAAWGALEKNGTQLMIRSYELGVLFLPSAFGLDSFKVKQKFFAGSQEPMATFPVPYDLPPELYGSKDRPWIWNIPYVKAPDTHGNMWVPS
#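 Steps: enzyme plus compound, 15 min RT; add biotin/phosphotyrosine-FITC oligonucleotide (15 nM final), react 5 min; add donor/acceptor beads (10 ug/ml final), 10 min; read AlphaScreen. Tdp1 at 1 nM final.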
# Six1-Eya2 inh = Six1/Eya2 interaction inhibition; Q15475+O00167; 0.56% of 360,000 active; activity change, % (concentration not given with the values); AlphaScreen GST-Six1/His-Eya2 binding, biochemical; active compounds read low; in the data active = activity change below about -65%; inconclusive = mostly about -30% to -63%
#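 AlphaScreen with GST-Six1 and His-Eya2 (5X mix: 250 nM and 500 nM), glutathione donor and nickel acceptor beads; buffer 50 mM Tris pH 8.0, 300 mM NaCl, 1 mM TCEP; 1 h at 37 C in the dark.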
# Starred values were filed as active, the others as inactive; ? = inconclusive; . = not tested or not shown; [ ] = remark or other dose. Unless noted, calls come from the whole dose curve; as a rule, active = well fitted curve in the direction sought with a large enough effect; inconclusive = small, poorly fitted or top-dose-only effect, or another doubt; inactive = no such curve, though single readings can be large; an effect the other way counts as inactive or inconclusive. % is set by controls: 0 for no effect and ±100 for the full control effect.
SMILES,IL1B secr inh,CtBP-E1A inh,DT40 TDP1 no CPT,TDP1 cell CPT,TDP1 block,Six1-Eya2 inh
CC(=O)c1c(N2CCN(c3ccc(F)cc3)CC2)nc(=S)n(Cc2ccccc2)c1C,?,-13,?,?,4%,-1
CCCOc1cccc(-c2nnc(NC(=O)c3ccco3)s2)c1,10,.,21µM*,?,2%,-4
Nc1ccc2nc(-c3ccc(O)cc3)sc2c1,.,.,21µM*,21µM*,2%[12.3 µM],.
CCOC(=O)c1c(C)[nH]c(C(=O)OCC(=O)Nc2cc(C)nn2-c2ccccc2)c1C,-11,-2,18µM*,?,.,0
N#CCCn1c(=O)c(-c2ccc(Cl)cc2)nc2cnc(Oc3cccc(Cl)c3)nc21,.,.,-9%,15%,.,.
Cc1ccc(S(=O)(=O)N2CCCC2CNC(=O)c2ccc3c(c2)OCO3)cc1 (stereo unspecified),-18,-21,18µM*,?,0%,-11
O=C(CSCC(=O)Nc1ccccc1)N/N=C/c1c(O)ccc2ccccc12,108,-72*,4.5µM*,4.5µM*,11%,?
O=C1c2ccccc2-c2onc3ccc(NCc4ccco4)c1c23,-97*,-93*,23µM*,?,79µM*,-85*
O=c1[nH]c(C(Cl)Cl)nc2sc3c(c12)CCN(Cc1ccccc1)C3,33,0,?,6%,.,-16
COc1ccc(-n2cc(-c3ccccc3)[nH]c2=S)c(OC)c1,?,-20,5.8µM*,7.3µM*,.,-17
COc1ccc(OC)c(CNn2c(-c3cccc(C)c3)nc3ccccc3c2=O)c1,-4,-4,?,?,6%,-3
CC(=O)Nc1ccc(Nc2cc(C)nc3c(-c4ccccc4)c(C)nn23)cc1,-10,13,?,?,1%,6
O=C(c1ccc(S(=O)(=O)c2ccccc2Cl)c([N+](=O)[O-])c1)N1CCCCCC1,-73*,-14,18µM*,21µM*,5%,-11
CC(=O)Nc1ccc(C(=O)n2cnc3cc(C)c(C)cc32)cc1,24,4,-110%,-114%,2%,0
O=C(NCc1ccccc1)c1cc(C2CCCCN2C(=O)CCCc2ccccc2)on1 (stereo unspecified),-15,-6,?,-24%,.,2
CCN(CC)S(=O)(=O)c1ccc2c(c1)[nH]c(=S)n2CC,0,2,-28%,-11%,8%,-2
COc1ccc(OC)c2c(N3CCN(C)CC3)cc(C(F)(F)F)nc12,-10,0,-3%,-6%,-3%,0
CCc1nc2ccc(C(=O)N(CC)CCN(C)C)cn2c1N(C)CCCc1ccccc1,?,-8,?,?,.,-8
CCCS(=O)(=O)N1CCn2c(nc3ccccc32)C1,-5,5,-3%,2%,0%,4
COc1ccc(/C=N/n2c(=O)[nH]c3c([nH]c4ccc(C)cc43)c2=O)cc1CN1CCOCC1,0,-19,?,?,-2%,-13
Clc1ccc(C2=NCCn3nc4ccccc4c32)cc1,55,-1,?,?,3%,4
O=C(c1cc2nc(-c3ccc(Cl)cc3)cc(C(F)(F)F)n2n1)N1CCOCC1,-2,19,-8%,?,6%,14
Cc1nn(CC(=O)NCCCN2CCN(C)CC2)c(=O)c2cc(-c3ccccc3)nn12,-11,-4,16%,5%,4%,-3
CCCN1C(=O)C(O)(c2c(C)[nH]c3ccccc23)c2ccccc21 (stereo unspecified),0,.,5.2µM*,5.2µM*,.,4
COc1ccc(CNc2cc(NCCCO)c([N+](=O)[O-])c3nonc23)cc1,35,-10,6.5µM*,21µM*,-1%,-20
SMILES,IL1B secr inh,CtBP-E1A inh,DT40 TDP1 no CPT,TDP1 cell CPT,TDP1 block,Six1-Eya2 inh
CCn1c(C)c(C)c2cc(C(=O)NCc3cccc(C)c3)ccc21,.,.,?,23µM*,11%,.
COc1ccccc1N(C)S(=O)(=O)c1ccc(C(=O)N(CC(N)=O)C(C)C)cc1,16,8,?,14%,4%,1
CN(CC1COCCO1)C(=O)c1cnn(-c2ncc3c(n2)-c2ccccc2CCC3)c1C1CC1 (stereo unspecified),.,.,?,-9%,.,.
Cc1cccc(-n2ncc3c2CCCC3NC(=O)c2ccc[n+]([O-])c2)c1C (stereo unspecified),20,-1,?,12µM*,0%,2
O=c1c(C(c2nnnn2C2CCCCC2)N2CCCCC2)coc2ccc(Cl)cc12 (stereo unspecified),-19,-3,21µM*,?,-6%,6
COc1ccc2ncc3c(-c4ccccc4)nn(-c4ccc(C)c(C)c4)c3c2c1,.,.,9.2µM*,12µM*,0%,.
Cc1cc(C)c(OCCCNC2CCCC2)c(Br)c1,-55*,-10,7.3µM*,13µM*,.,7
O=C1c2ccccc2C(c2nnnn2-c2ccc3c(c2)OCCO3)N1Cc1ccccc1 (stereo unspecified),41,2,?,?,.,-6
CCOC(=O)c1sc(NC(=O)c2cc(-c3ccccc3C)nc3ccccc23)c(C#N)c1C,-83*,7,7.3µM*,9.2µM*,6%,-2
CC(=O)OC(C)(C)/C=C/C(=O)[C@](C)(O)C1[C@H](O)C[C@@]2(C)C3CC=C4C(C=C(O[C@@H]5O[C@H](CO)[C@@H](O)[C@H](O)[C@H]5O)C(=O)C4(C)C)[C@]3(C)C(=O)C[C@]12C (stereo partly specified),-16,-20,1.8µM*,1.6µM*,0%,-2
CSc1ncc(C(=O)N2CCN(c3cccc(Cl)c3)CC2)c(C)n1,.,.,16µM*,?,4%,.
CC(=O)Nc1ccc2nc3ccccc3nc2c1,-23,?,?,?,.,?
